# Bioassay records deposited in PubChem by National Center for Advancing Translational Sciences (NCATS).
# p53 reactivator = qHTS assay for re-activators of p53 using a Luc reporter. H1299 p53-A138V BP100-luciferase reporter, luminescence, 24 h. Potency, µM (series often up to 92.2 µM), for the others: top-dose activity change, positive = activation, hits mostly activators. 320,000 tested, 0.063% active; further: % of control where 0% means no effect; nearly all actives have a fitted effect of over 45% in size
#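 H1299 (p53-null), stable ts p53-A138V + BP100-Luc; 1000 cells/well, Opti-MEM/10% FBS; cpd 4 pt, 1:5; 24 h, 37 deg C, 5% CO2; detection reagent 10 min RT; luminescence.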
# SMN2 splice enh = qHTS Assay for Enhancers of SMN2 Splice Variant Expression; 210,000 tested, 2.8% active; HEK293 SMN2-luciferase splicing reporter, luminescence, 30-36 h; AID 1458, 2008; Potency, µM (series often up to 46.1 µM), without a hit: top-dose activity change, positive = activation, actives largely listed as activators; further: % of control where 0% means no effect; nearly all actives have a fitted effect of over 55% in size
#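 qHTS luciferase splicing reporter: luminescence rises when SMN2 exon 7 is included in transfected HEK293 cells. Compound exposure lasted 30-36 h at 37C, with 4.5 mM final sodium butyrate as control, followed by a ONE-Glo read.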
# Rab9 prom act = qHTS Assay for Rab9 Promoter Activators; Huh7 Rab9 promoter-luciferase reporter, luminescence, 24 h; AID 485297, 2010; Potency, µM (series often up to 9.22 µM), for inactives: top-dose activation, negative = inhibition, actives largely listed as activators; 320,000 tested, 2.8% active; further: % of control where 0% means no effect; nearly all actives have a fitted effect of over 60% in size
#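 Huh7 cells stably carrying Rab9 promoter–luciferase reporter, plated 1500 cells/well, compound added after 2 h and incubated 24 h at 37 °C; luciferase luminescence then read after 10 min with detection reagent.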
# NPC1 prom act = qHTS Assay for NPC1 Promoter Activators; Huh7 NPC1 promoter luciferase reporter, 24 h; Potency, µM (doses to about 9.22 µM), without a hit: at the top dose activation, usual class: activators; 320,000 tested, 2.4% active; AID 485313, 2010; further: % of control where 0% means no effect; nearly all actives have a fitted effect of over 60% in size
#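 Luciferase expression driven by the NPC1 promoter was measured in stably transfected Huh7 cells after a 24 h compound incubation, using a luciferase reagent and a luminescence read.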
# ELG1 genotox = qHTS screen for small molecules that induce genotoxicity in human embryonic kidney (HEK293T) cells expressing luciferase-tagged ELG1; HEK293T ELG1-luciferase reporter, luminescence, 16 h; Potency, µM (titrated, usually from 46 µM), for the others: top-dose activity change, positive = activation, most hits filed as activators; 330,000 tested, 1.3% active; AID 504466, 2011; further: % of control where 0% means no effect; nearly all actives have a fitted effect of over 60% in size
#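 DMSO vehicle served as control against compound-treated ELG1-luciferase HEK293T cells; exposure lasted 16 hr at 37 °C and 5% CO2, followed by ONE-Glo luminescence detection after 30 min.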
# FLuc modulator = qHTS profiling assay for firefly luciferase inhibitor/activator using purifed enzyme and Km concentrations of substrates (counterscreen for miR-21 project); 360,000 tested, 6.9% active; purified FLuc, Km substrates, luminescence inhibition; Potency, µM (top dose mostly 57.5 µM), inactives show top-dose activity change, negative = inhibition, actives largely listed as inhibitors; Luciferin 4-monooxygenase (Photinus pyralis), P08659; AID 588342, 2011;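 further: plate controls were vehicle for no effect and reference inhibitor for full effect; nearly all actives have a fitted effect of over 55% in size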
# Target sequence (P08659 whole entry, looked up): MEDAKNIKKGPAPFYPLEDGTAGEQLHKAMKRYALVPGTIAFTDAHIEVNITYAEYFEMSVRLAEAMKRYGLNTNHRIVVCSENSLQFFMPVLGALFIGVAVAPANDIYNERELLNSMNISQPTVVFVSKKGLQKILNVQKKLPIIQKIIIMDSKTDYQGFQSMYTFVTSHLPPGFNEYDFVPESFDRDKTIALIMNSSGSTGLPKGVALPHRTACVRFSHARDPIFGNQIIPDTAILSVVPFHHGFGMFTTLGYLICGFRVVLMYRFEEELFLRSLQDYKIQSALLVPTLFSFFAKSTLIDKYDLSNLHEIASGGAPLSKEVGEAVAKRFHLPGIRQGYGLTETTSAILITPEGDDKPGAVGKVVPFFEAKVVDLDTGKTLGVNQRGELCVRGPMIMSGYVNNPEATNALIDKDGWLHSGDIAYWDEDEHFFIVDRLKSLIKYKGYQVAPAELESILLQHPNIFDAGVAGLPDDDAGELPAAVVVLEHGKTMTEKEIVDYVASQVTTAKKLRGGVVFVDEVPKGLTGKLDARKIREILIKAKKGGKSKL
#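 Purified P. pyralis luciferase (10nM final) with 10uM D-luciferin and 10uM ATP (Km levels) in 50mM Tris acetate pH 7.5, 10mM Mg acetate, 0.01% Tween-20, 0.05% BSA; qHTS 6-point titration, ~60 µM downward; luminescence read.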
# Active calls of the source: *; ? = inconclusive; . = not tested or not shown; [ ] = remark or other dose. Compounds with a hit are over-represented: about 7.4% of the library has one in this group of screens. The call rests on the fitted dose curve; in most records, active means well fitted curve in the direction sought with a large enough effect; inconclusive means small, poorly fitted or top-dose-only effect, or another doubt; inactive means no such curve, though single readings can be large; an effect the other way counts as inactive or inconclusive. Potency means the concentration at half of the fitted maximal effect.
SMILES,p53 reactivator,SMN2 splice enh,Rab9 prom act,NPC1 prom act,ELG1 genotox,FLuc modulator
CCN(CC)c1ccc(/C=N/NC(=O)c2ccc3nc[nH]c3c2)c(O)c1,12%,.,-39%,-32%,?,13µM*
Cc1ccc(C(=O)NC2CCCCCCC2)c(Cl)c1,1%,.,0.32µM*,0.32µM*,1.5µM*,0.76µM*
Cc1oncc1C(=O)Nc1ccc2ccccc2c1,.,.,?,?,?,19µM*
CC(C)OC(=O)c1cccc(NC(=O)c2ccccc2)c1,?,?,?,?,14%,13µM*
CCCC(=O)Nc1ccc(C(=O)NCc2ccccc2Cl)cc1,-3%,?,-1%,-3%,-3%,-4%
O=C(C[N+]12CN3CN(CN(C3)C1)C2)c1ccc(-c2ccccc2)cc1,.,-6%[9.22 µM],.,.,.,.
COc1cc(C(=O)NCCSc2ccccc2)cc(OC)c1OC,?,.,9%,5%,-1%,-15%
Cc1ccc(CNC(=O)CC(C)CC2=NS(=O)(=O)c3ccccc3N2)cc1 (stereo not given),.,.,.,.,.,-9%
CSc1nnc(NC(=O)c2ccc3c(c2)OCO3)s1,?,.,0.11µM*,0.22µM*,0.26µM*,0.48µM*
c1ccc(-c2noc(-c3ccno3)n2)nc1,11%,.,28%,16%,9%,-10%
C/C(=N/NC(=O)c1ccoc1C)c1cccc(NC(=O)C(F)(F)F)c1,17%,18%,28%,15%,?,?
O=C(O)c1ccc(NC(=S)NC(=O)c2ccc(-c3ccccc3)cc2)cc1,17%,0%,?,21%,14%,6µM*
COc1cc(C(=O)Nc2nc(-c3ccc(C)cc3)cs2)ccc1OCC(=O)N1CCOCC1,-10%,-42%,29%,13%,-11%,?
Cc1ccc(C(=O)OCC(=O)NCc2ccc(F)cc2)o1,-9%,.,1%,-2%,-1%,5%
COc1ccc(N2CCN(C(=O)CCCOc3cc(=O)n(C)c4ccccc34)CC2)cc1,-9%,-8%,2%,-1%,0%,3%
CCc1ccc(Nc2nc3ccccc3c3nnc(C)n23)cc1,.,.,.,.,.,-3%
Cc1nc(NC(=O)c2ccc(OCC(C)C)cc2)sc1Cc1ccc2c(c1)OCO2,5%,-21%,?,18%,-3%,21µM*
Cc1cccc(OCCN2C(=O)c3ccccc3C2=O)c1,17%,19%,3.5µM*,27%,?,24µM*
O=c1c2ccccc2sn1-c1ccc(S(=O)(=O)N2CCCC2)cc1,-1%,-7%,21%,9%,0%,4.8µM*
CN=c1scc(C)n1/N=C/c1ccc(O)cc1,?,?,2.2µM*,3.2µM*,3.2µM*,3µM*
COC(=O)[C@H](Cc1ccccc1)NC(=O)O[C@@H]1C(=O)c2cc(Br)ccc2O[C@H]1c1ccc2c(c1)OCO2,.,8%,.,.,.,.
Cc1ccc(N(CC(=O)Nc2cccc(F)c2)S(=O)(=O)c2cccs2)cc1,.,-1%,.,.,.,-10%
O=C(Nc1ccc2nccnc2c1)c1cnccn1,?,0%,?,?,?,?
COc1ccc([C@H]2CC(=O)C=C(c3ccc(C)c(F)c3)C2)cc1,?,.,-3%,0%,2%,0%
COc1ccc(-c2nc(C)c(CCNC(=O)c3cccc(C)c3)s2)cc1OC,.,.,.,.,.,24µM*
SMILES,p53 reactivator,SMN2 splice enh,Rab9 prom act,NPC1 prom act,ELG1 genotox,FLuc modulator
Cc1cccc(-n2ncc3c(N)ncnc32)c1,14%,5%,?,?,?,?
Cc1cc(NC(=O)CCl)n(-c2nc3ccccc3s2)n1,20%,-21%,-1%,-7%,8%,-6%
Oc1c(Br)cc(Br)cc1C=Nc1ccc2[nH]ncc2c1,2%,.,-10%,0%,-7%,-17%
Clc1ccc(OCc2cnc(Cl)s2)cc1,19%,-4%,11%,-2%,8%,15µM*
CCCCCOc1ccc(NC(=O)Cc2csc(C)n2)cc1,.,0%,.,.,.,-1%
CCOc1ccccc1NC(=O)Cn1cnc2onc(-c3ccc(F)cc3)c2c1=O,.,.,.,.,.,3%
N=c1oc2ccccc2cc1C(=O)NC1CCCCCC1,6%,.,-46%,?,?,4.8µM*
O=C(N/N=C/c1ccc(OC2CSC2)cc1)c1ccccc1,?,21%,2.2µM*,3.2µM*,?,2.4µM*
CC(C)C(=O)Nc1ccc(-c2nnc(-c3ccccc3)o2)cc1,?,.,0.32µM*,0.32µM*,?,2.4µM*
Cc1cc(O)c(C(=O)/C=C/c2ccccc2Br)c(=O)o1,?,.,-18%,4%,12%,?
Cc1ccc(-c2nc(C=Nc3ccccc3)c(O)o2)cc1,22%,.,?,18%,?,9.5µM*
Cc1ccc(CNC(=O)CSc2ncc(S(=O)(=O)c3ccc(Br)cc3)c(=O)[nH]2)cc1,.,-2%,.,.,.,6.7µM*
O=C(O)c1c(-c2ccccc2)oc2ccc(OCc3ccc(Cl)c(Cl)c3)cc12,.,16%,.,.,.,15µM*
O=C(CSc1nnc(-c2ccc(F)cc2)o1)N1CCCCC1,?,.,?,?,21µM*,?
O=C(O)CCC(=O)NNC(=O)c1ccc(-c2ccccc2)cc1,7%,26%,1%,-1%,2%,19µM*
NC(=O)OC[C@H](O)COc1ccc(Cl)cc1,.,1%[20.6 µM],.,.,.,.
O=C(Nc1ccc(F)cc1)Nc1ccc2c(c1)CCC2,?,.,2.2µM*,2.5µM*,?,?
O=C(COc1ccc2ccccc2c1Br)N1CCCCC1,16%,.,?,4%,18µM*,15µM*
O=C(Nc1ccccc1)Nc1ncc([N+](=O)[O-])s1,-5%,4µM*,?,?,?,1.5µM*
N#Cc1ccccc1COC(=O)CCC(=O)c1cccs1,4%,.,3%,1%,4%,12µM*
CSCCC(NC(C)=O)C(=O)Oc1ccc2c3c(c(=O)oc2c1)CCCC3 (stereo not given),9%,8%,1%,4%,2%,-2%
Cc1ccc(-c2ccc(SCC(=O)NC3CCCCC3)nn2)cc1,?,.,28%,?,10%,2.7µM*
COc1ccc(CNC(=O)CCCn2ncn3c(cc4occc43)c2=O)cc1,0%,.,-2%,0%,1%[9.26 µM],4%
